# Calls of active or inactive are those of the source. Unless noted, no rule for the calls is given here.
# What was measured:
# [1] = test system: XIP peptide (Xip251-270) binding; assay: XIP fragment 251-270 binding compounds – biochemical, small-molecule microarray, fluorescence 635/667 nm, 0.1 µg/mL protein, primary screen (AID 1182); conditions: fluorescent protein binding, 635 nm, higher = more signal, called active from +8 up or from −8 down
# [2] = test system: XIP peptide (Xip251-270); assay: compounds binding XIP fragment 251-270 – biochemical, small-molecule microarray, fluorescence 635/667 nm, 0.5 µg/mL protein, primary screen (AID 1183); conditions: fluorescence 635 nm, higher = more signal
# [3] = blood-stage malaria parasite viability loss – strain 3D7, DAPI fluorescence, 100 nL, primary screen (AID 1184);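 also: parasites grown inside human red blood cells in medium with human serum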; conditions: P. falciparum 3D7 growth, 3 d, higher = more signal
# [4] = biological target: Homeobox protein Hox-A13 (Mus musculus) (UniProt Q62424); assay: disruptors of Hoxa13 oligonucleotide interaction – biochemical, fluorescence polarization, labeled oligonucleotide, primary screen (AID 1185); conditions: Hoxa13:DNA binding, 15 min, higher = more signal, called active from +8 up or from −8 down
# Sequence of Homeobox protein Hox-A13 (Mus musculus) (Q62424 whole entry, looked up): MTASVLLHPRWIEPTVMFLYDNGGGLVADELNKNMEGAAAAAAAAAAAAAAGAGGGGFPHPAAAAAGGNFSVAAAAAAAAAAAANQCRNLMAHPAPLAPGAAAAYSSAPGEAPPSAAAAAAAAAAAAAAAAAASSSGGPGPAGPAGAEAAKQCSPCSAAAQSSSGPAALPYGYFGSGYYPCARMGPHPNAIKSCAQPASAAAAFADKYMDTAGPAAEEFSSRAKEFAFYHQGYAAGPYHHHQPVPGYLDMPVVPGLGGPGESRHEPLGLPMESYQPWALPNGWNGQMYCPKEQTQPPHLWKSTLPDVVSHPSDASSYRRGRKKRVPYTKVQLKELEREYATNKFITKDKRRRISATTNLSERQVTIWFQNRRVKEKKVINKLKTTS
# [5] = blockers of DNA damage checkpoint Chk1 activation – imaging, HeLa, hydroxyurea, phospho-Chk1 antibody, percent positive cells, primary screen (AID 1186); conditions: hydroxyurea-induced phospho-Chk1 immunofluorescence imaging, higher = more signal
# [6] = blockers of DNA damage checkpoint Chk1 activation – imaging, HeLa, hydroxyurea, phospho-Chk1 nuclear intensity, primary screen (AID 1187); conditions: hydroxyurea-induced phospho-Chk1 immunofluorescence imaging, higher = more signal
Structure (SMILES),composite z-score [1],composite z-score [2],z-score [3],z-score [4],z-score [5],z-score [6]
COC(=O)[C@@]1(Cc2ccccc2)[C@H]2c3cc(C(=O)N4CCCC4)n(C)c3C[C@H]2CN1C(=O)c1ccccc1,-0.0625 (inactive),0.46,-0.994,-5.7 (inactive),0.0684 (inactive),-0.0761 (inactive)
O=C1O[C@@H](c2ccccc2)[C@@H](c2ccccc2)N2[C@@H](c3ccc(O)cc3)[C@]3(C(=O)Nc4ccc(C#CC5=CCCCC5)cc43)[C@@H](C(=O)O)[C@H]12,1.53 (inactive),0.327,0.202,-5.46 (inactive),-0.0372 (inactive),0.277 (inactive)
CC(c1ccccc1)C(O)C1C=CC2C(=O)NC(=O)C2N1Nc1ccccn1 (stereo not given),0.197 (inactive),0.676,0.196,-1.82 (inactive),0.651 (inactive),0.136 (inactive)
CN1C=C(C(=O)OCCS(C)(=O)=O)C(C(=O)OCCS(C)(=O)=O)=CC(CCCO)=CC1C1CC1 (stereo not given),1.7 (inactive),0.01,-0.766,-5.26 (inactive),-1.31 (inactive),-0.118 (inactive)
C=CCC(OC(C)=O)[C@@H]1[C@@H](N(Cc2ccc(-c3ccccc3)cc2)C(=O)Cc2ccc(OC)cc2)c2cc(OCCCO)ccc2N1C(=O)c1ccc2ccccc2n1 (stereo not given in full),0.0404 (inactive),0.219,-2.87,-1.25 (inactive),-0.0117 (inactive),0.336 (inactive)
CC(C)(C)OC(=O)CC[C@@]1(C(=O)O)N=C(c2ccc(OCCCO)cc2)O[C@@H]1c1ccccc1N=[N+]=[N-],1.37 (inactive),-0.333,0.603,-5.2 (inactive),-0.157 (inactive),-0.51 (inactive)
[N-]=[N+]=NCc1ccccc1[C@H]1OC(c2ccc(OCCCO)cc2)=N[C@@]1(CCS(=O)(=O)c1ccccc1)C(=O)N1CCOCC1,1.53 (inactive),0.768,-2.22,-3.2 (inactive),-0.0312 (inactive),0.246 (inactive)
C=CCC(OC(C)=O)[C@@H]1[C@@H](N(Cc2ccc(-c3ccccc3)cc2)C(=O)Cc2ccc(F)cc2)c2cc(OCCCO)ccc2N1C(=O)c1ccc2ccccc2n1 (stereo not given in full),-0.517 (inactive),-0.32,-1.35,-1.5 (inactive),0.344 (inactive),-0.0849 (inactive)
N#Cc1ccc(NN2C(C(O)c3cccs3)C=CC3C(=O)N(c4ccccc4)C(=O)C32)cc1 (stereo not given),0.529 (inactive),0.477,0.407,-2.34 (inactive),0.0213 (inactive),-0.548 (inactive)
[N-]=[N+]=NCc1ccccc1C[C@@]1(C(=O)NCC(O)CO)N=C(c2ccc(OCCCO)cc2)O[C@@H]1c1ccccc1CN=[N+]=[N-] (stereo not given in full),-0.0479 (inactive),0.748,-2.01,-3.3 (inactive),-0.0621 (inactive),0.0477 (inactive)
C=CCOC(=O)[C@@H]1[C@H]2C(=O)O[C@H](c3ccccc3)[C@H](c3ccccc3)N2[C@H](c2ccc(OCCOC(=O)[C@@H]3C[C@@H]4C(=O)NCC(=O)N4[C@@H]3c3cccc(OCCO)c3)cc2)[C@@]12C(=O)Nc1ccc(I)cc12,0.567 (inactive),0.765,-1.6,0.8 (inactive),1.07 (inactive),0.783 (inactive)
CC(C)NC(=O)[C@@H]1c2ccccc2C(=O)N(Cc2ccccc2Cl)[C@H]1c1ccc(CO)cc1,0.989 (inactive),0.719,-0.842,-3.24 (inactive),0.323 (inactive),0.667 (inactive)
CC(C)C(=C=CC[C@H](O)c1ccccc1OCCO)C[C@H](O)c1ccccn1,0.241 (inactive),0.0067,-1.41,-4.79 (inactive),0.293 (inactive),0.546 (inactive)
COC(=O)c1ccc(OC)c(/C=C\CC(OC(C)=O)c2ccccc2)c1 (stereo not given),0.322 (inactive),0.501,0.0859,-2.35 (inactive),0.237 (inactive),0.328 (inactive)
[N-]=[N+]=NCc1ccccc1C[C@]1(C(=O)O)N=C(c2ccc(OCCCO)cc2)O[C@H]1c1ccccc1,1.06 (inactive),0.228,-0.296,-5.85 (inactive),0.109 (inactive),0.0605 (inactive)
C=CCNC(=O)[C@@H]1[C@H]2C(=O)O[C@H](c3ccccc3)[C@H](c3ccccc3)N2[C@H](c2ccc(OCCO)cc2)[C@@]12C(=O)Nc1ccccc12,0.0997 (inactive),0.371,-1.09,-4.6 (inactive),-0.122 (inactive),-0.303 (inactive)
CCCCC(O)C1C=CC2C(=O)N(C3CCCCC3)C(=O)C2N1Nc1ccc(OC)cc1 (stereo not given),0.222 (inactive),0.808,-0.265,-3.58 (inactive),0.895 (inactive),0.719 (inactive)
Cc1ccccc1C(O)C1C=CC2C(=O)N(C)C(=O)C2N1N1CCCCC1 (stereo not given),0.547 (inactive),0.576,0.737,-6.67 (inactive),0.193 (inactive),-0.0403 (inactive)
COc1ccc(NN2C(C(O)c3ccc(OC)c(OCc4ccccc4)c3)C=CC3C(=O)N(C4CCCCC4)C(=O)C32)cc1 (stereo not given),-0.137 (inactive),0.628,-1.02,-1.81 (inactive),-0.487 (inactive),-0.892 (inactive)
O=C(NCc1ccccc1)[C@]1(CCS(=O)(=O)c2ccccc2)N=C(c2ccc(OCCCO)cc2)O[C@@H]1c1ccccc1,0.605 (inactive),0.678,-2.18,-1.13 (inactive),-0.362 (inactive),-0.255 (inactive)
